# In PubChem BioAssay (EPA / NIEHS):
# Records with an inconclusive call do not appear. The source made the active and inactive calls. Rule for the calls, unless noted: active = hit-call score of the fitted dose curve at least 0.9, where 1 is the maximum; inconclusive = response in the unintended direction; inactive = score below 0.9.
# Read-out: Cytochrome P450 2C19 (Homo sapiens) (UniProt P33261)
# Test: CLD_CYP2C19_48hr: CellzDirect (CLD) Gene Expression Assay for xenobiotic metabolism (CYP2C19) at 48 hours (AID 2283700);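 note: fitted upward so actives raise CYP2C19 mRNA above the 0.2% DMSO vehicle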
# In short: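 Primary human hepatocytes (two donor preparations) dosed daily for two days, harvested at 48 h; CYP2C19 mRNA induction measured by qNPA chemiluminescence. Gain-of-signal fitted relative to 0.2% DMSO vehicle as baseline.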
# Sequence of Cytochrome P450 2C19 (Homo sapiens) (P33261 whole entry, looked up): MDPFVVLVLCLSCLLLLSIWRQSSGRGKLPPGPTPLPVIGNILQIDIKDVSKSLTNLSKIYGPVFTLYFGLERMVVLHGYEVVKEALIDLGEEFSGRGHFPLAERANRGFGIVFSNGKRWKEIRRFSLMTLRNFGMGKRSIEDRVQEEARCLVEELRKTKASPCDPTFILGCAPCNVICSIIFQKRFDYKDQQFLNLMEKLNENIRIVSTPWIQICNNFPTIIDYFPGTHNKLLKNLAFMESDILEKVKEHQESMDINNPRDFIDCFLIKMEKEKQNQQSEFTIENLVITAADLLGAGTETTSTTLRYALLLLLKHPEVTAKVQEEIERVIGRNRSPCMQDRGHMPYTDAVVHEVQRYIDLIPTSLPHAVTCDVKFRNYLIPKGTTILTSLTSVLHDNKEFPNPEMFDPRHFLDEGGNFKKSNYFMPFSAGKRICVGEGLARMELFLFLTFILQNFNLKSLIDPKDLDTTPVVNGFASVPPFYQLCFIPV
row,SMILES,outcome
1,CC1COC(Cn2cncn2)(c2ccc(Oc3ccc(Cl)cc3)cc2Cl)O1 (stereo not drawn),inactive
2,CCCCNC(=O)n1c(NC(=O)OC)nc2ccccc21,inactive
3,Oc1ccccc1-c1ccccc1,inactive
4,CCOc1cc(Oc2ccc(C(F)(F)F)cc2Cl)ccc1[N+](=O)[O-],inactive
5,C=CC1(C)OC(=O)N(c2cc(Cl)cc(Cl)c2)C1=O (stereo not drawn),inactive
6,CS/C(C)=N/OC(=O)N(C)SN(C)C(=O)O/N=C(\C)SC,inactive
7,CCNc1nc(Cl)nc(NCC)n1,inactive

# Read-out: Cytochrome P450 2C9 (Homo sapiens) (UniProt P11712)
# Test: CLD_CYP2C9_48hr: CellzDirect (CLD) Gene Expression Assay for xenobiotic metabolism (CYP2C9) at 48 hours (AID 2283701; active = hit-call score of the fitted dose curve at least 0.9, where 1 is the maximum; inactive = score below 0.9)
# In short: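 Primary human hepatocytes (two donor preparations) dosed daily for two days with test chemicals, 0.2% DMSO vehicle; harvested at 48 h. mRNA induction quantified by qNPA chemiluminescence, fitted for gain of signal against DMSO baseline; cytotoxicity annotated from phase-contrast morphology.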
row,SMILES,outcome
1,COP(=S)(OC)Oc1nc(Cl)c(Cl)cc1Cl,inactive
2,O=C(O)COc1nc(Cl)c(Cl)cc1Cl,inactive
3,CC(Oc1ccc(Cl)cc1Cl)C(=O)O (stereo not drawn),inactive
4,C#CCOS(=O)OC1CCCCC1Oc1ccc(C(C)(C)C)cc1 (stereo not drawn),inactive
5,COC(=O)c1ccccc1C(=O)OC,inactive
6,Fc1ccc(Oc2ccnc3cc(Cl)cc(Cl)c23)cc1,inactive
